Bioassay records: PubChem BioAssay, National Center for Advancing Translational Sciences (NCATS)
DT40 TDP1 no CPT – qHTS for Inhibitors of human tyrosyl-DNA phosphodiesterase 1 (TDP1): qHTS in cells in absence of CPT | DT40 Tdp1-/- hTDP1 cells, no CPT, ATP luminescence, 48 h | Potency, µM (titrated, usually from 46.2 µM), most hits filed as inhibitors | 420,000 tested, 15% active; also: nearly all actives have a fitted effect of over 55% in size
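Compound effects on proliferation are scored in DT40 Tdp1-/-;hTDP1 cells in the absence of CPT. ATP levels (CellTiter-Glo luminescence) are recorded after a ≥48 hr, 37 °C incubation.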
TDP1 block – TDP1 (human) enzyme inhibition | recombinant TDP1, AlphaScreen DNA substrate cleavage | Potency, µM (highest dose often 130 µM), actives largely listed as inhibitors | Q9NUW8 | 350,000 tested, 0.28% active | AID 485290; also: nearly all actives have a fitted effect of over 40% in size
Target sequence (Q9NUW8 whole entry, looked up): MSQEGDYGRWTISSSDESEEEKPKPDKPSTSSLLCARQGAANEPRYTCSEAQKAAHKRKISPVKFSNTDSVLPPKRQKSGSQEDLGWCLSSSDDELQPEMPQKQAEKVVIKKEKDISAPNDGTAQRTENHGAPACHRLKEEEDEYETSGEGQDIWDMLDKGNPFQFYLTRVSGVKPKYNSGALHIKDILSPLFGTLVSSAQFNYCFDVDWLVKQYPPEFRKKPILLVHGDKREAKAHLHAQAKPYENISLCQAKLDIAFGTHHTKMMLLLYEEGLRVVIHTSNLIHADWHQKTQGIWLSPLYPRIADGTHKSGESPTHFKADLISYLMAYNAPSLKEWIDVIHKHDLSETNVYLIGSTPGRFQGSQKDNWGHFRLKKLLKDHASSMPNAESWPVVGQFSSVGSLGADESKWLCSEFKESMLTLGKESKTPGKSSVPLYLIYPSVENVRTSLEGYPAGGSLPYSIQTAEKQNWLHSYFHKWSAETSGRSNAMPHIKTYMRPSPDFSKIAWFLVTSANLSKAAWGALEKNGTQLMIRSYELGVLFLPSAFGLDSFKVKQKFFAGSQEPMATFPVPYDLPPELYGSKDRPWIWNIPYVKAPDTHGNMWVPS
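Recombinant human Tdp1 (E. coli-expressed, 1 nM final) preincubated with compounds 15 min at room temperature, then 5'-biotin/3'-phosphotyrosine-FITC DNA substrate (15 nM final) added for 5 min. AlphaScreen beads (10 ug/ml final) added 10 min; cleavage lowers signal.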
TDP1 cell CPT – growth inhibition of DT40 Tdp1-/-;hTDP1 cells with camptothecin (screen for TDP1 inhibitors); 420,000 tested, 12% active; chicken DT40 Tdp1-/-;hTDP1 cells + 20 nM CPT, ATP luminescence, 48 h; Potency, µM (titrated, usually from 46.2 µM), actives largely listed as inhibitors; also: nearly all actives have a fitted effect of over 55% in size
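Chicken DT40 Tdp1-/- cells stably complemented with human TDP1 were seeded at 400 cells/well in medium containing 20 nM camptothecin, exposed to pin-transferred compounds, and grown at 37 °C for at least 48 hr. Viability was read as ATP luminescence.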
IL1B secr inh – blocks inflammasome-driven IL-1 beta release; THP-1 LPS/ATP IL-1B secretion, AlphaLISA, 16 h; hits give low values; activity change, % at 57.5 µM; 360,000 tested, 4.7% active; AID 743279; in the data active = activity change below about -50%; inconclusive = mostly about -30% to -49%
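THP-1 cells pretreated 1 hr with compounds (up to 57.5 uM final), then stimulated with LPS (250 ng/mL final) plus ATP (1.25 mM final); secreted IL-1B measured by AlphaLISA after 16 hr, decreased signal indicating inhibition.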
Giardia killer – kills Giardia lamblia | 340,000 tested, 0.15% active | Giardia lamblia trophozoite viability | activity change, % at 7.66 µM, hits read low; in the data active = activity change below about -80%; inconclusive = between about -30% and that limit;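 also: parasites exposed to compound for two days anaerobically before the ATP read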
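Media and compound were dispensed first, then trophozoites at 100 cells/well; plates sat 48 hrs at 37 deg C without oxygen before ATP luminescence reagent was added and read after 15-30 min at room temperature.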
ELG1 repair inh – blocks ELG1-dependent DNA repair in HEK293T cells. HEK293T ELG1-luciferase reporter, luminescence, 16 h; DNA damage induced by 5-fluorouridine. Potency, µM (doses to about 46.1 µM), most hits filed as inhibitors. 330,000 tested, 2.3% active. AID 504467; also: nearly all actives have a fitted effect of over 55% in size
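In this reporter screen, reduction of luminescence relative to DMSO vehicle indicated activity. Compounds and 5-fluorouridine were added together to 2,000 cells per well, incubated for 16 hr at 37 °C, then developed with ONE-Glo.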
Hits are given with their value; n = inactive; u = inconclusive; x = no result given; [ ] = another dose, or the depositor's remark. The list is not random: actives were taken first. Their share in the collection is about 19%. Unless noted, calls follow the shape of the dose curve; as a rule, active = well fitted curve in the direction sought with a large enough effect; inconclusive = small, poorly fitted or top-dose-only effect, or another doubt; inactive = no such curve, though single readings can be large; an effect the other way counts as inactive or inconclusive.

SMILES	DT40 TDP1 no CPT	TDP1 block	TDP1 cell CPT	IL1B secr inh	Giardia killer	ELG1 repair inh
COc1cccc(Cn2c(=O)n(CC3CCC(C(=O)N4CCOCC4)CC3)c(=O)c3sccc32)c1 (stereo not given)	21µM	n	u	x	x	x
CCc1noc(C)c1C(=O)N1CCN(c2ccc([N+](=O)[O-])cc2)CC1	u	x	u	n	x	x
COc1cccc(N(C(=O)c2snc(C(N)=O)c2N)C(C(=O)NCc2ccccc2)c2ccc(O)cc2)c1 (stereo not given)	18µM	n	u	-53	n	u
O=C(NCCc1nnc2n1CCN(CC1CC=CCC1)CC2)c1ccc(F)cc1 (stereo not given)	n	x	n	x	x	x
CNc1ccccc1C(=O)N1CCc2c([nH]c3ccccc23)C1=O	n	n	u	x	x	x
O=C(NCCc1nc2ccccc2n1Cc1ccc(Cl)cc1)c1ccccc1	u	n	u	x	x	x
CCOCCCNCc1ccc(OCc2ccccc2Cl)cc1	u	n	u	n	n	n
COc1ccc(/C=N/NC(=O)c2cccc(NC(=O)c3ccc(F)cc3)c2)c(C(=O)O)c1OC	n	50µM	n	n	n	n
Cc1cccnc1NC(=O)CCNC(=O)c1ccc(Cl)cc1	n	n	n	n	n	n
Cc1[nH]c(-c2ccc3c(c2)OCO3)nc1C(=O)O	18µM	n	10µM	n	n	n
Cc1ccc(-c2nnc(SCC(=O)N/N=C/c3ccc(C)s3)n2-c2ccccc2)cc1	18.4µM	n	u	n	n	23.1µM
COC(=O)CC1C(C)(C)C(O)C2CC3=C4C=C(OC)OC(c5ccoc5)[C@]4(C)CCC3[C@@]1(C)C2=O (stereo not given in full)	n	n	n	x	x	x
CC(=O)N(C)c1ccc(NC(=S)Nc2cccc3ccccc23)cc1	u	n	23µM	n	n	u
O=C(OCc1ccccc1)c1cccc(-c2nnc(-c3ccccc3)o2)c1	n	n	u	n	n	u
O=C(Nc1ccccc1F)c1ccc(COc2ccc(Cl)cc2Cl)o1	n	n	n	n	n	n
Fc1ccc(-n2ncc3c(N4CCN(c5ccccc5F)CC4)ncnc32)cc1	n	n	n	x	x	x
Nc1nc(Nc2ccccc2F)sc1C(=O)c1ccc(Cl)cc1	u	n	u	x	x	x
N#CC1=C(N)C2=CCCC[C@H]2[C@H](c2ccc(Br)cc2)C1(C#N)C#N	u	n	u	-95	n	n
COc1cccc(NC(=S)/C(=C(\[O-])c2ccc(OC(F)F)cc2)[n+]2ccccc2)c1	15µM	n	13µM	n	n	n
O=C(O)c1ccc(NC(=O)c2cn(-c3ccccc3)nc2-c2cccc(Cl)c2)cc1	3.7µM	x	u	n	n	n
COC(=O)C1C(=O)c2c([nH]c(C(=O)OC3CCCCC3)c2C)CC1C (stereo not given)	u	n	u	u	n	u
COCCNCCCOc1ccc(C(C)(C)c2ccccc2)cc1	u	n	u	n	n	n
COc1cccc(-c2nc(CS(=O)(=O)CC(=O)NCc3ccccc3OC)c(C)o2)c1	18.4µM	n	u	n	n	n
C#CCNC(=O)c1csc([C@@H]2O[C@H](CO)[C@@H](O)[C@H]2O)n1	u	x	16µM	n	x	x
Nc1ccn(Cc2ccc(F)cc2)n1	n	n	n	n	n	n
SMILES	DT40 TDP1 no CPT	TDP1 block	TDP1 cell CPT	IL1B secr inh	Giardia killer	ELG1 repair inh
CN1C(=O)C(=O)/C(=C(/O)c2ccc(Br)cc2)C1c1ccc(F)cc1 (stereo not given)	n	n	n	n	n	n
O=C(Nc1ccc(N2CCOCC2)cc1)c1ccc([N+](=O)[O-])o1	12µM	n	5.2µM	-96	-85	u
Cn1c(SCc2ccccc2Cl)nc2c([nH]c3ccccc32)c1=O	n	n	n	x	x	x
COC(=O)C1=C(C)N(Cc2ccccc2)C(=S)N[C@H]1c1cccc(C(F)(F)F)c1	u	n	u	u	n	n
CC(=O)c1ccc(N=C2SCCCN2C(=O)C2CCCC2)cc1	n	n	n	n	n	u
CC(C)Cn1cc(NC(=O)N2CCN(c3ccc(F)cc3)CC2)c2ccccc2c1=O	18µM	n	15µM	x	x	x
CC(=O)Nc1cccc(Nc2cc(C)nn2C)c1	n	x	n	n	x	x
CCOc1ccc(CN(C(=O)c2ccccn2)c2ccc(OC)c(Cl)c2)cc1	u	n[0.0935 µM]	u	n	n	u
O=C(NCc1cccc(C(F)(F)F)c1)c1cccc2c1C(=O)c1ccc(N3CCC(Cc4ccccc4)CC3)cc1S2(=O)=O	7.3µM	n	u	n	n	u
O=C1NC(=O)C([N+](=O)[O-])=C(O)C1=O	n	x	n	n	x	x
COc1ccc(-c2cc(=O)c3cc(OCC(=O)OC(C)C)ccc3o2)cc1	n	x	n	x	x	x
COc1ccc(Cc2nc3c4c(ncn3n2)Oc2c(ccc3ccccc23)C4c2ccc(OC)c(OC)c2)cc1 (stereo not given)	u	n	n	n	n	n
CC(=O)Nc1cccc(C(=O)NCc2ccc3c(c2)CCN3C(C)=O)c1	n	n	n	x	x	x
O=C1OC(c2ccc(F)cc2)=N/C1=C\C=C/c1ccccc1	n	x	n	n	n	n
COc1ccccc1NC(=O)c1cnc(SCC(=O)NCCc2ccccc2)n(C)c1=O	10µM	n	16µM	n	n	u
CCOCN(C(=O)Cn1cnc2ccccc21)c1c(C)cccc1CC	23.1µM	n	20.6µM	n	n	n
CN(Cc1c(C(=O)N/N=C/c2cccc(O)c2)nnn1-c1nonc1N)C1CCCCC1	n	n	n	n	u	u
C(#Cc1ccc(C#CCN2CCCC2)cc1)CN1CCCC1	21µM	n	u	n	n	n
Cc1ccc(NC(=S)N2CCSC2c2cccs2)cc1 (stereo not given)	n	n	u	-82.4	n	n
CCOc1cc(/C=C2\CN(C)C/C(=C\c3ccc(O)c(OCC)c3)C2=O)ccc1O	2.3µM	x	5.2µM	-105	n	23µM
Clc1ccc(Br)c(-c2nc3ccccc3[nH]2)c1	n	x	n	n	x	x
COc1ccc(C(C(=O)NC2CCCC2)N(C(=O)c2ccoc2C)c2ccc(C)c(C)c2)cc1 (stereo not given)	13µM	n	u	u	n	n
Cc1c(-c2ccc(Cl)cc2)c(=O)oc2ccc(OC(=O)N3CCOCC3)cc12	21µM	n	u	x	x	x
CCOC(=O)c1cc2c(ccc3nc(C)c(C)c32)[nH]c1C	n	x	n	n	n	n
